Measured values as given in the supplement of paper PMC10941209.

tested on: HFF; assay: cell viability relative to DMSO control; higher = less cytotoxic; settings: 1 µM; 72 h
Procedure: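 Single-dose cytotoxicity screen of the MMV Pandemic Response Box at 1 uM on human foreskin fibroblasts (HFF), 72 h at 37 C. Viability measured by MTT (OD 550 nm) and normalised to the DMSO control (% survival).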

| Compound | cell viability |
| --- | --- |
| O=[N+]([O-])c1cn2c(n1)OC[C@@H](OCc1ccc(OC(F)(F)F)cc1)C2 | 64.4% |
| Cc1cc(C)n2nc(C(=O)NS(=O)(=O)c3c(C)cccc3OC(F)(F)F)nc2n1 | 72.2% |
| N#CCN1C(=O)COc2cc(F)c(N3C(=O)c4ccccc4C3=O)cc21 | 63.5% |
| CCCCCCCCCN1C[C@@H](O)[C@H](O)[C@@H](O)[C@@H]1CO | 84.2% |
| NCc1ccc(S(N)(=O)=O)cc1 | 61.5% |
| OCCC#Cc1nc(-c2ccc(F)cc2)c(-c2ccncc2)n1CCCc1ccccc1 | 81.7% |
| C[C@@H](NC(=O)c1cccc(-c2cnc(-c3cc4ccccc4cn3)[nH]2)c1)c1ccc(F)cc1 | 74.3% |
| CCC[C@H](NC(=O)[C@@H]1[C@H]2CCC[C@H]2CN1C(=O)[C@@H](NC(=O)[C@@H](NC(=O)c1cnccn1)C1CCCCC1)C(C)(C)C)C(=O)C(=O)NC1CC1 | 61.8% |
| CC#C[C@]1(O)CC[C@H]2[C@@H]3CCC4=CC(=O)CCC4=C3[C@@H](c3ccc(N(C)C)cc3)C[C@@]21C | 52% |
| CCCNc1ccc(S(=O)(=O)Nc2cc(C)on2)cc1 | 69.3% |
| Nc1nc(O)c2ncn([C@@H]3O[C@H](CO)[C@@H](O)[C@H]3F)c2n1 | 68.9% |
| CN1CCN(c2ccc3[nH]c(-c4ccc5[nH]c(-c6ccc(O)cc6)nc5c4)nc3c2)CC1 | 68.8% |
| CONC(=N)c1ccc(-c2ccc(-c3ccc(C(=N)NOC)cc3)o2)cc1 | 63.9% |
| CCn1cc(C(=O)O)c(=O)c2cc(F)c(N3CCNC(C)C3)c(F)c21 (configuration not stated) | 71.2% |
| O=C(Nc1ccc(N2CCN(C(=O)c3ccccc3)CC2)cc1)c1ccc2c(c1)OCO2 | 60.1% |
| CC1=C(/C=C/C(C)=C/C=C/C(C)=C/C(=O)Nc2ccc(O)cc2)C(C)(C)CCC1 | 70.8% |
| CC(=O)N1CCN(c2ccc(OCC3COC(Cn4ccnc4)(c4ccc(Cl)cc4Cl)O3)cc2)CC1 (configuration not stated) | 62.9% |
| OCCCCn1cnc2c(O)nc(NCc3ccc(Cl)c(Cl)c3)nc21 | 62.2% |
| C=CCN(C(=O)OCc1ccc([N+](=O)[O-])cc1)C1CCN(CC[C@](C)(CN(C)S(=O)(=O)c2ccccc2)c2ccccc2)CC1 | 69.6% |

| Compound | cell viability |
| --- | --- |
| Cc1[nH]c2ccccc2c1CCNCc1ccc(/C=C/C(=O)NO)cc1 | 19% |
| COc1cc(C2C3=C(CC(C)(C)CC3=O)Nc3ccccc3N2C(C)=O)ccc1OCc1ccccc1 (configuration not stated) | 67.1% |
| CSc1ccc2c(c1)C(N1CCN(C)CC1)Cc1ccccc1S2 (configuration not stated) | 65% |
| CCc1cc(Nc2cc(=O)n(CCN3CCN(C(=O)c4ccccc4)CC3)c(=O)[nH]2)ccc1C | 68.7% |
| Nc1nc2c(Cc3cccnc3)c[nH]c2c(=O)[nH]1 | 65.2% |
| c1ccc(-c2nnc3c4ccccc4c(N4CCNCC4)nn23)cc1 | 73.2% |
| NCCCc1ccccc1C(=O)Nc1ncc([N+](=O)O)s1 | 65% |
| O=C(CCCC(F)(F)F)N1CCC(c2nc(-c3nccs3)no2)CC1 | 67.4% |
| CC[C@@H](CO)NCCN[C@@H](CC)CO | 76.1% |
| CCC(C)NCC(O)Cn1c2ccc(Cl)cc2c2cc(Cl)ccc21 (configuration not stated) | 68.3% |
| Nc1nc(F)nc2c1ncn2[C@H]1O[C@@H](CO)[C@H](O)[C@@H]1O | 65% |
| O=C(NNC(=S)Nc1ccc(Cl)cc1)c1ccncc1 | 64.2% |
| N#Cc1c(F)c(Cl)c(NCc2ccccc2)c(C#N)c1F | 66.6% |
| Nc1nc(=O)[nH]cc1F | 64.8% |
| CC(=O)O[C@H]1C[C@@]2(C)[C@@H](C[C@@H](O)[C@H]3[C@@]4(C)CC[C@@H](O)[C@@H](C)[C@@H]4CC[C@@]32C)/C1=C(\CCC=C(C)C)C(=O)O | 63.5% |
| COc1ccc(NC(=O)c2cc3ccccn3n2)cc1 | 62.2% |
| O=C(Nc1ccc(F)cc1)c1nn(-c2ccccc2)c(=O)cc1Cl | 71% |
| CN(C)CCCOc1ccc(-c2ccc3ncc4c(c3c2)n(C2CCOCC2)c(=O)n4C)cn1 | 60.6% |
